Several values for one entry are separate records, joined by “and”; a condition that tells them apart may be missing. Equal values may be shown once. Unmarked numbers belong to inactive results.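 How the source made its calls: active = AUC reduced over 20% with Padj below 0.05 in at least 2 of 3 replicates; inactive = otherwise.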
Key:
Assay in all cases: growth AUC relative to DMSO control (median of replicates) (fraction); higher = more growth (less inhibition), active = hit call of the paper
Conditions in all cases: 20 µM; 24 h
Akkermansia muciniphila = system: Akkermansia muciniphila
Outline: (§1)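 In round-bottom 96-well plates sealed with pierced gas-permeable seals, gut bacterial monocultures in mGAM were grown anaerobically at 37 °C from OD600 0.05 with 20 µM compound (1% DMSO). OD600 readings were taken hourly for 24 h, and the minimum OD was set to 0. Area under the growth curve was then normalised to the plate median of solvent-only wells, or to row and column medians on the industrial chemical plate. The value given is the median of three biological replicates grown on separate days.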

Bacteroides caccae = system: Bacteroides caccae
Outline: as §1

Bacteroides clarus = system: Bacteroides clarus
Outline: as §1

Bacteroides dorei = system: Bacteroides dorei
Outline: as §1

Bacteroides stercoris = system: Bacteroides stercoris
Outline: as §1

[1] = system: Bacteroides thetaiotaomicron
Outline: as §1

Bacteroides uniformis = system: Bacteroides uniformis
Outline: as §1

[2] = system: Bifidobacterium longum subsp. longum
Outline: as §1

Clostridium difficile = system: Clostridium difficile
Outline: as §1

Collinsella aerofaciens = system: Collinsella aerofaciens
Outline: as §1

Coprococcus comes = system: Coprococcus comes
Outline: as §1

Escherichia coli ED1a = system: Escherichia coli ED1a
Outline: as §1

Escherichia coli IAI1 = system: Escherichia coli IAI1
Outline: as §1

Eubacterium rectale = system: Eubacterium rectale
Outline: as §1

[3] = system: Fusobacterium nucleatum subsp. animalis
Outline: as §1

Lactobacillus gasseri = system: Lactobacillus gasseri
Outline: as §1

Lactobacillus paracasei = system: Lactobacillus paracasei
Outline: as §1

Odoribacter splanchnicus = system: Odoribacter splanchnicus
Outline: as §1

[4] = system: Parabacteroides distasonis
Outline: as §1

Parabacteroides merdae = system: Parabacteroides merdae
Outline: as §1

Compound | growth AUC (Akkermansia muciniphila) | growth AUC (Bacteroides caccae) | growth AUC (Bacteroides clarus) | growth AUC (Bacteroides dorei) | growth AUC (Bacteroides stercoris) | growth AUC [1] | growth AUC (Bacteroides uniformis) | growth AUC [2] | growth AUC (Clostridium difficile) | growth AUC (Collinsella aerofaciens) | growth AUC (Coprococcus comes) | growth AUC (Escherichia coli ED1a) | growth AUC (Escherichia coli IAI1) | growth AUC (Eubacterium rectale) | growth AUC [3] | growth AUC (Lactobacillus gasseri) | growth AUC (Lactobacillus paracasei) | growth AUC (Odoribacter splanchnicus) | growth AUC [4] | growth AUC (Parabacteroides merdae)
CNC(=O)ON=C(CSC)C(C)(C)C | 0.989 | 1.01 | 0.992 | 0.929 | 1 | 0.986 | 1.04 | 0.999 | 1 | 0.983 | 0.968 | 1.01 | 1 | 0.981 | 1.01 | 1.03 | 0.985 | 0.983 | 1.02 | 1.02
CCOP(=S)(Oc1cnc(C(C)(C)C)nc1)OC(C)C (stereo not given) | 0.912 | 0.973 | 0.94 | 1.02 | 0.977 | 1.01 | 0.974 | 0.97 | 1 | 1.03 | 0.998 | 1.01 | 0.985 | 0.811 | 1.02 | 1.11 | 0.988 | 1.07 | 1.03 | 0.995
CCOCN(C(=O)CCl)c1c(C)cccc1CC | 0.969 | 1.01 | 0.995 | 1.04 | 1 | 0.967 | 0.968 | 0.986 | 0.983 | 1.03 | 1.01 | 1 | 1.04 | 0.983 | 1.04 | 1.03 | 1.05 | 1.01 | 1.03 | 0.974
Cc1cc(OC(=O)N(C)C)nn1C(=O)N(C)C | 0.959 | 1.02 | 0.992 | 0.968 | 1.09 | 1.02 | 0.979 | 0.988 | 1.01 | 1.02 | 1.03 | 0.996 | 0.971 | 1.01 | 1.03 | 0.992 | 0.963 | 0.935 | 1.11 | 0.966
CC1(C)C(C(=O)OC(C#N)c2cccc(Oc3ccccc3)c2)C1(C)C (stereo not given) | 0.879 | 0.995 | 0.991 | 0.996 | 0.946 | 0.986 | 1.01 | 0.951 | 1.01 | 0.995 | 1.03 | 1.01 | 0.988 | 1 | 0.928 | 0.909 | 1.04 | 0.959 | 1.15 | 0.965
CC(C)(C)c1ccc(CCOc2ncnc3ccccc23)cc1 | 1.16 | 0.952 | 0.973 | 0.921 | 0.872 | 0.975 | 0.944 | 0.996 | 0.98 | 0.943 | 0.98 | 0.976 | 0.973 | 0.905 | 0.887 | 0.924 | 0.942 | 0.834 | 0.795 (active) | 0.934
CSc1nnc(C(C)(C)C)c(=O)n1N | 0.996 | 1.07 | 1.01 | 1.02 | 1.06 | 0.996 | 1.02 | 1.09 | 1.03 | 1 | 1.07 | 1.04 | 1.01 | 0.997 | 1.03 | 1.06 | 1.03 | 1.05 | 1.02 | 1.01
CCCN(CCCl)c1c([N+](=O)[O-])cc(C(F)(F)F)cc1[N+](=O)[O-] | 1.01 | 0.977 | 0.95 | 0.94 | 0.93 | 0.918 | 0.927 | 1.07 | 0.995 | 0.961 | 0.914 | 0.983 | 0.987 | 0.942 | 1.05 | 0.875 | 1.06 | 1.13 | 0.962 | 0.955
COCC(=O)N(c1c(C)cccc1C)C(C)C(=O)OC (stereo not given) | 1.11 | 1.03 | 1.02 | 1.03 | 1.08 | 1.02 | 1.02 | 1.1 | 1.04 | 1.02 | 1.02 | 0.989 | 1.01 | 1.04 | 1.09 | 1.09 | 0.987 | 1.04 | 1.05 | 1.05
CCOC(=O)C(SP(=S)(OC)OC)c1ccccc1 (stereo not given) | 0.867 | 0.974 | 0.933 | 0.973 | 0.986 | 0.938 | 0.929 | 1 | 1.04 | 1 | 1.02 | 0.991 | 0.976 | 0.821 | 0.904 | 1.05 | 1.02 | 0.958 | 0.746 (active) | 0.958
CC(C)(C)C(O)C(Oc1ccc(Cl)cc1)n1cncn1 (stereo not given) | 0.947 | 0.985 | 0.996 | 1 | 1.17 | 0.986 | 1.04 | 0.943 | 1.08 | 1.03 | 0.998 | 1.01 | 1.02 | 0.97 | 1.07 | 1.02 | 1.04 | 1.03 | 1.02 | 0.998
O=S1OC[C@@H]2[C@H](CO1)[C@]1(Cl)C(Cl)=C(Cl)[C@@]2(Cl)C1(Cl)Cl (stereo not given in full) | 0.871 and 0.977 | 0.96 and 1.01 | 0.957 and 0.941 | 0.965 and 0.954 | 0.913 and 0.734 | 0.959 and 0.894 | 0.903 and 0.899 | 0.963 and 0.916 | 0.98 and 0.994 | 0.99 and 0.941 | 0.959 and 0.955 | 0.995 and 0.982 | 0.985 and 1.03 | 1.07 and 0.951 | 0.927 and 0.887 | 0.974 and 0.906 | 1.05 and 1.01 | 0.949 and 0.879 | 0.98 and 0.937 | 0.977 and 0.917
c1cc2ccc3cccc4ccc(c1)c2c34 | 0.918 | 0.992 | 1 | 0.997 | 1.01 | 0.997 | 1.02 | 0.948 | 0.959 | 0.946 | 0.914 | 0.958 | 0.982 | 1.04 | 0.945 | 0.993 | 0.934 | 1 | 0.751 (active) | 0.976
CC(C)=CC1C(C(=O)OCc2coc(Cc3ccccc3)c2)C1(C)C (stereo not given) | 0.878 | 0.995 | 0.943 | 1 | 0.965 | 0.973 | 0.988 | 0.899 | 1.02 | 0.936 | 1.01 | 0.996 | 1.01 | 0.917 | 0.878 | 1.06 | 1.12 | 0.98 | 1.01 | 0.944
Cc1c(COC(=O)[C@@H]2[C@H](/C=C(\Cl)C(F)(F)F)C2(C)C)cccc1-c1ccccc1 | 0.924 | 0.971 | 0.998 | 1.01 | 0.972 | 0.974 | 1.01 | 0.923 | 1.02 | 0.928 | 1.03 | 1.02 | 1.02 | 0.938 | 1.07 | 0.862 | 0.982 | 1.03 | 1.01 | 0.965

From the supplement of paper PMC12669032
